Results on eight compounds are retold here after PubChem BioAssay (NCI).

About 83,000 compounds went through this panel and 20% of them were active in at least one assay; those are over-represented in the sample as a whole.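 Growth was measured after 48 h exposure to one concentration of compound in 96-well plates. Values under 10 count as active.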 Values without a mark were called inactive. Activity calls are given as the source filed them.

Test systems include RPMI-8226 leukemia; OVCAR-8 ovarian; OVCAR-5 ovarian; OVCAR-4 ovarian; SK-OV-3 ovarian; IGROV1 ovarian; OVCAR-3 ovarian; HS 578T breast; NCI/ADR-RES ovarian; T-47D breast; BT-549 breast; MDA-MB-435 melanoma; SW-620 colon; MCF7 breast; HCT-116 colon; KM12 colon; HCC-2998 colon.
Holding throughout (assay): NCI-60 one-dose screen, 48 h (100 = growth as untreated, 0 = no growth, -100 = all killed)
Holding throughout (conditions): 10 µM unless noted

Take `C[C@]12CC[C@@H]3c4ccc(O)cc4CC[C@H]3[C@@H]1CC[C@@H]2NS(=O)(=O)c1cccc(Br)c1`: the growth with RPMI-8226 leukemia is 44.4%; in the assay with OVCAR-8 ovarian, 67%; with OVCAR-5 ovarian it was 97.7%; in the assay on OVCAR-4 ovarian it was 53.9%; in the assay on SK-OV-3 ovarian it was 90.7%; in the assay on IGROV1 ovarian, 53.1%. The growth with OVCAR-3 ovarian is 58.8%; with HS 578T breast, 73.8%; in the assay on NCI/ADR-RES ovarian it was 56.2%; with T-47D breast, 37.4%; with BT-549 breast, 69.2%; with MDA-MB-435 melanoma, 48.4%. Moreover, the growth is 81.4% in the assay with SW-620 colon, 37.5% in the assay with MCF7 breast, 44.2% with HCT-116 colon and 51.2% in the assay on KM12 colon.

Regarding `Cc1ccc(C(C)C)cc1NC(=O)Nc1ccc([N+](=O)[O-])cc1`, the growth was -61.9% (active) in the assay with RPMI-8226 leukemia; 15.2% in the assay on OVCAR-8 ovarian; 26.8% in the assay on OVCAR-5 ovarian; 28.2% in the assay on OVCAR-4 ovarian; 7.01% (active) in the assay with SK-OV-3 ovarian; 6.68% (active) with IGROV1 ovarian. Besides, the growth in the assay on OVCAR-3 ovarian is -21.9% (active); in the assay on HS 578T breast, 14.7%; in the assay with NCI/ADR-RES ovarian, -10.7% (active); in the assay on T-47D breast, 0.428% (active); with BT-549 breast, -1.5% (active); in the assay with MDA-MB-435 melanoma it was 11%. Also, the growth with SW-620 colon was 10.5%; in the assay on MCF7 breast, -10.2% (active); with HCT-116 colon, -23.2% (active); with KM12 colon, 2.72% (active).

For the compound `CCCCSc1cc(C)nc(N)n1`, the growth in the assay on RPMI-8226 leukemia was 73.4%; in the assay with OVCAR-8 ovarian, 107%; with OVCAR-5 ovarian, 94%; with OVCAR-4 ovarian, 98.1%; with SK-OV-3 ovarian, 97.8%; with IGROV1 ovarian, 100%. The growth was 103% with OVCAR-3 ovarian; 92.3% in the assay with HS 578T breast; 95% in the assay with NCI/ADR-RES ovarian; 96.4% with T-47D breast; 88.8% with BT-549 breast; 97.2% with MDA-MB-435 melanoma. Also, the growth in the assay with SW-620 colon is 97.8%; in the assay on MCF7 breast, 94.5%; in the assay with HCT-116 colon it was 90.7%; with KM12 colon it was 98.8%.

As to `CC(C)[O-].CC(C)[O-].CN(CCN(C)Cc1cc(F)cc(F)c1[O-])Cc1cc(F)cc(F)c1[O-].[Ti+4]`, the growth was 32.9% with RPMI-8226 leukemia; 10.6% in the assay with OVCAR-8 ovarian; 12.4% with OVCAR-5 ovarian; 14% in the assay with OVCAR-4 ovarian; 16.4% in the assay on SK-OV-3 ovarian; -42.2% (active) with IGROV1 ovarian. Besides, the growth was 4.78% (active) in the assay with OVCAR-3 ovarian; -16% (active) with HS 578T breast; 11.2% in the assay on NCI/ADR-RES ovarian; 9.18% (active) in the assay on T-47D breast; -1.16% (active) with BT-549 breast; -24.5% (active) with MDA-MB-435 melanoma. Moreover, the growth in the assay with SW-620 colon is 0.502% (active); in the assay on MCF7 breast, -42.2% (active); with HCT-116 colon it was -0.794% (active); in the assay with HCC-2998 colon, 57%; in the assay with KM12 colon it was -30.7% (active).

With `NC(=O)NN=C(C1CC1)C1CC1`, the growth is 114% in the assay on RPMI-8226 leukemia; 123% in the assay on OVCAR-8 ovarian; 101% in the assay with OVCAR-5 ovarian; 104% with OVCAR-4 ovarian; 104% with SK-OV-3 ovarian; 109% in the assay on IGROV1 ovarian. Further, the growth in the assay with OVCAR-3 ovarian was 106%; in the assay on HS 578T breast, 97%; in the assay with NCI/ADR-RES ovarian it was 105%; in the assay on T-47D breast, 107%; in the assay on BT-549 breast it was 106%; in the assay with MDA-MB-435 melanoma, 105%. For the same compound, the growth was 98.6% with SW-620 colon, 92.9% in the assay with MCF7 breast, 102% with HCT-116 colon and 104% in the assay on KM12 colon.

Consider `COc1cc2c(C#N)n3c(c2cc1OC)C(=O)C(c1ccccc1)Oc1ccccc1-3` (centres undefined), for which the growth in the assay on RPMI-8226 leukemia was 28.7%; in the assay on OVCAR-8 ovarian, 18.1%; in the assay on OVCAR-5 ovarian, 69.2%; in the assay with OVCAR-4 ovarian, 16%; with SK-OV-3 ovarian it was 97.6%; in the assay on IGROV1 ovarian it was 58.3%. Besides, the growth with OVCAR-3 ovarian is 53.2%; in the assay on HS 578T breast, 73.5%; in the assay on NCI/ADR-RES ovarian, 21.5%; in the assay with T-47D breast, 17.1%; in the assay on BT-549 breast it was -7.13% (active); in the assay with MDA-MB-435 melanoma, 55.5%. In addition, the growth was 87.6% in the assay with SW-620 colon, 93.9% in the assay on MCF7 breast, 27.9% in the assay on HCT-116 colon and 23.4% with KM12 colon.

As for `CCOC(=O)/C(=C/c1ccccc1)C(=O)c1ccccc1`, the growth is 3.77% (active) in the assay on RPMI-8226 leukemia; 65.3% in the assay with OVCAR-8 ovarian; 97.3% in the assay on OVCAR-5 ovarian; 81.8% with OVCAR-4 ovarian; 92.6% in the assay with SK-OV-3 ovarian; 65.8% with IGROV1 ovarian. Moreover, the growth in the assay on OVCAR-3 ovarian was 63.5%; in the assay with HS 578T breast it was 88%; in the assay on NCI/ADR-RES ovarian it was 65.3%; in the assay on T-47D breast it was 73.6%; with BT-549 breast, 73.4%; in the assay on MDA-MB-435 melanoma, 50.8%. Further, the growth in the assay with SW-620 colon was 70.9%; in the assay with MCF7 breast it was 41.1%; in the assay on HCT-116 colon, 39.4%; in the assay on KM12 colon, 67.1%.

As for `COc1cc(C2CC(=O)Nc3c2cc(Br)c2ccccc32)cc(Br)c1OC` (centres undefined), the growth in the assay on RPMI-8226 leukemia is 43.3%; in the assay with OVCAR-8 ovarian, 31.7%; in the assay on OVCAR-5 ovarian it was 76.2%; in the assay on OVCAR-4 ovarian it was -64.2% (active); in the assay on SK-OV-3 ovarian, -15.1% (active); in the assay with IGROV1 ovarian, 26.7%. Also, the growth was -13% (active) in the assay with OVCAR-3 ovarian; 39.6% with HS 578T breast; 6.65% (active) in the assay on NCI/ADR-RES ovarian; 4.99% (active) in the assay on T-47D breast; 60.7% with BT-549 breast; -29.6% (active) with MDA-MB-435 melanoma. Moreover, the growth in the assay on SW-620 colon was 17.6%; in the assay with MCF7 breast, 17.3%; in the assay with HCT-116 colon it was -5.31% (active); with KM12 colon, 6.63% (active).
